The source of these data is ChEMBL document CHEMBL2218924, “A broad activity screen in support of a chemogenomic map for kinase signalling research and drug discovery” (Biochem J, 2013).

Assay [1] addresses Serine/threonine-protein kinase 33 (Homo sapiens) (UniProt Q9BYT3). The settings on record: at 1 µM.
The target is the same in assay [2]. Conditions: at 10 µM.
The target in assay [3] is Serine/threonine-protein kinase PLK2 (Homo sapiens) (UniProt Q9NYY3). Conditions: at 1 µM.
The target is the same in assay [4]. The settings on record: at 10 µM.
The target in assay [5] is Tyrosine-protein kinase SYK (Homo sapiens) (UniProt P43405). The settings on record: at 1 µM.
The target is the same in assay [6]. The settings on record: at 10 µM.
For assay [7], the target named is T1, Mitogen-activated protein kinase kinase kinase 7 (Homo sapiens) (UniProt O43318).
T1 sequence (whole entry): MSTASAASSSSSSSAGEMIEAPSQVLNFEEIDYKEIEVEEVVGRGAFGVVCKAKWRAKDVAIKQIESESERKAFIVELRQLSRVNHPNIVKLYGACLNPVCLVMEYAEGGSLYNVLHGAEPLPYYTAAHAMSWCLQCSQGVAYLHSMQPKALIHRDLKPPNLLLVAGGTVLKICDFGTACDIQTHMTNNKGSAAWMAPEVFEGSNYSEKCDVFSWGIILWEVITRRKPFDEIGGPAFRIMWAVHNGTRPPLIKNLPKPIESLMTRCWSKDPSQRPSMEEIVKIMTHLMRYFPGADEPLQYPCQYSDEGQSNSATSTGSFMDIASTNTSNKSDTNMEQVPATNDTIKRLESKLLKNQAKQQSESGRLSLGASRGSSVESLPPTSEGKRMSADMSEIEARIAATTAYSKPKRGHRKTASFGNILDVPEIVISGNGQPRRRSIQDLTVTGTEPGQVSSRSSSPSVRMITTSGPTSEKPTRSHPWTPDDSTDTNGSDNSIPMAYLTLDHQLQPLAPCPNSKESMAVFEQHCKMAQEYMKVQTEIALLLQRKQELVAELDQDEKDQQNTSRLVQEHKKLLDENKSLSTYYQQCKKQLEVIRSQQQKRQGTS
The settings on record: at 1 µM.

Assay [8] concerns the target T1, Mitogen-activated protein kinase kinase kinase 7 (Homo sapiens). The settings on record: at 10 µM.
Assay [9] has as its target T2, Serine/threonine-protein kinase TAO1 (Homo sapiens) (UniProt Q7L7X3).
T2 sequence (whole entry): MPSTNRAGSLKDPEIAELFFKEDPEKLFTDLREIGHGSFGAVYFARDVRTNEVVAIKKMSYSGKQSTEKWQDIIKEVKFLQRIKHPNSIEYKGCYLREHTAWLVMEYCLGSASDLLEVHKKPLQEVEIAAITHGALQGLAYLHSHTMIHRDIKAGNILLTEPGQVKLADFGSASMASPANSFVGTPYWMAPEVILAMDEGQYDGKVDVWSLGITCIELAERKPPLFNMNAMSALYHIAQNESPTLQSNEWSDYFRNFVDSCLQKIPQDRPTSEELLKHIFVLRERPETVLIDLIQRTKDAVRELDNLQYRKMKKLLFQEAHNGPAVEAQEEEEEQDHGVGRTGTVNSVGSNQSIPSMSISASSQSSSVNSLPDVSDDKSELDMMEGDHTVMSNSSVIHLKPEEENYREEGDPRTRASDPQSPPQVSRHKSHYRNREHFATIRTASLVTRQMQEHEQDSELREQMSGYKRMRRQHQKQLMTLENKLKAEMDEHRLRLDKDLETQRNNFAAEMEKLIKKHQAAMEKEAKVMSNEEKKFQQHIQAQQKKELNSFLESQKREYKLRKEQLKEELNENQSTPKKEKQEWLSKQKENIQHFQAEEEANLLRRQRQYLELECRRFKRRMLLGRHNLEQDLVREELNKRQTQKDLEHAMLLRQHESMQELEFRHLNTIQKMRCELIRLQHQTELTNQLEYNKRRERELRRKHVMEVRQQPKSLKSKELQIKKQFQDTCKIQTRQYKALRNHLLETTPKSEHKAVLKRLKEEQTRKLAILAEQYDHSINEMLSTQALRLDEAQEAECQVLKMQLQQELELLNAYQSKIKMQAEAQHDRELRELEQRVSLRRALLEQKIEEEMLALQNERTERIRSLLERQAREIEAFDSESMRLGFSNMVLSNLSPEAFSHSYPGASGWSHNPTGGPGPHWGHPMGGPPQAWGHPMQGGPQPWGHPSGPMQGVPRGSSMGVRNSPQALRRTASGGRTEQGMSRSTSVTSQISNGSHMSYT
The settings on record: at 1 µM.

The target in assay [10] is T2, Serine/threonine-protein kinase TAO1 (Homo sapiens). Conditions: at 10 µM.
Assay [11] concerns the target T3, Serine/threonine-protein kinase TAO2 (Homo sapiens) (UniProt Q9UL54).
T3 sequence (whole entry): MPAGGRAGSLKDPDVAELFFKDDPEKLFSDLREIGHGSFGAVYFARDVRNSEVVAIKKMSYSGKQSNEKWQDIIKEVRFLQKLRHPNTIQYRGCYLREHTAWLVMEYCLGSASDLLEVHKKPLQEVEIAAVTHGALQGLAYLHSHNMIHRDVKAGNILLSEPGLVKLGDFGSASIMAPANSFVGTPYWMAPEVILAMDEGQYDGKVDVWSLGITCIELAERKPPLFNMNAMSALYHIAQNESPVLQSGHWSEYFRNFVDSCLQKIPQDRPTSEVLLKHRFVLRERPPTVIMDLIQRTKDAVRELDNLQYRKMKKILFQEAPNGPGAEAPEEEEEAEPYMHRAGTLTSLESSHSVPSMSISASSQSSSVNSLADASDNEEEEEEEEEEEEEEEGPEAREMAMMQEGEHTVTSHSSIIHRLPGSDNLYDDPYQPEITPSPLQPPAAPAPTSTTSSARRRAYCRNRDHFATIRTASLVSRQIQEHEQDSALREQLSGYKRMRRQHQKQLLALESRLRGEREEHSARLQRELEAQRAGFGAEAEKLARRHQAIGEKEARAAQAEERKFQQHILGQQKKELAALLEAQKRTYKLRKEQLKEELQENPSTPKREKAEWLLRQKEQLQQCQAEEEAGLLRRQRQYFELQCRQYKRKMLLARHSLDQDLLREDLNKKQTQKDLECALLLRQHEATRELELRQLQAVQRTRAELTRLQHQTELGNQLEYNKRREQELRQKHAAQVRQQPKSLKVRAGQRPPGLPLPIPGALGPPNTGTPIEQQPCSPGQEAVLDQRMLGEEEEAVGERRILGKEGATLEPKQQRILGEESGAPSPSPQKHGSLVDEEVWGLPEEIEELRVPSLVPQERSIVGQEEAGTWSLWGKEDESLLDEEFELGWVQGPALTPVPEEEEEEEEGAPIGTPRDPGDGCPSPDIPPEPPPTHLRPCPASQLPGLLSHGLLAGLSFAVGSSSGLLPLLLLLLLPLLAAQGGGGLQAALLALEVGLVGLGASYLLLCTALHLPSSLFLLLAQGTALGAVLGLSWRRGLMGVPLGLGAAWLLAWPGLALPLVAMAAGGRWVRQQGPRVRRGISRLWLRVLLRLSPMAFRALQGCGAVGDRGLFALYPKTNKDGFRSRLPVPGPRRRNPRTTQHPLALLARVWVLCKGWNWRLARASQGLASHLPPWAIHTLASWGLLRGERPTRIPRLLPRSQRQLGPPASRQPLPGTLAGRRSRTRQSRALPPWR
Conditions: at 1 µM.

Assay [12] addresses T3, Serine/threonine-protein kinase TAO2 (Homo sapiens). Conditions: at 10 µM.
For assay [13], the target named is T4, Serine/threonine-protein kinase TAO3 (Homo sapiens) (UniProt Q9H2K8).
T4 sequence (whole entry): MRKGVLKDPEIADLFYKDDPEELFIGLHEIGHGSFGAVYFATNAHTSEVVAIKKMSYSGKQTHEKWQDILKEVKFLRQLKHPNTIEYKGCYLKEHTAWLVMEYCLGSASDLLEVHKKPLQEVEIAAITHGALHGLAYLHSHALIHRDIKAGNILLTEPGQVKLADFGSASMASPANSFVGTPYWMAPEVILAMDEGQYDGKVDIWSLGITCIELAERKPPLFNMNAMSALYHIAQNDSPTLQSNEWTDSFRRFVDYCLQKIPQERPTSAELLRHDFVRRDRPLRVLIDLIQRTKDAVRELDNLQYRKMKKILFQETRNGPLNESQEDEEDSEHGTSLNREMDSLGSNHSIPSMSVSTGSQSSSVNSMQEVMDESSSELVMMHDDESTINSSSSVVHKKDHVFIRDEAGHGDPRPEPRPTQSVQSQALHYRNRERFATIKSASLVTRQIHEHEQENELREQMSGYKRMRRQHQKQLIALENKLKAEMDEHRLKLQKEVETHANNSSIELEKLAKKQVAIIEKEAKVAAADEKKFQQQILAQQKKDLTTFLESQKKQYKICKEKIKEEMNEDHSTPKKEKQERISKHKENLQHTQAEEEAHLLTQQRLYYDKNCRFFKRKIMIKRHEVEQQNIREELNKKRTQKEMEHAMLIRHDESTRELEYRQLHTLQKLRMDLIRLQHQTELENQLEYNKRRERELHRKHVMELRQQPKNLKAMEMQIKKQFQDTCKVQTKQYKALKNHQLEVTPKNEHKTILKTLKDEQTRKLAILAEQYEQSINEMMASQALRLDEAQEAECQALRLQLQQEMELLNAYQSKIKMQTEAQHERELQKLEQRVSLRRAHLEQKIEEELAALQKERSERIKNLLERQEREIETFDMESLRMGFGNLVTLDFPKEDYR
The settings on record: at 1 µM.

Assay [14] deals with T4, Serine/threonine-protein kinase TAO3 (Homo sapiens). The settings on record: at 10 µM.
In assay [15] the target is T5, Serine/threonine-protein kinase TBK1 (Homo sapiens) (UniProt Q9UHD2).
T5 sequence (whole entry): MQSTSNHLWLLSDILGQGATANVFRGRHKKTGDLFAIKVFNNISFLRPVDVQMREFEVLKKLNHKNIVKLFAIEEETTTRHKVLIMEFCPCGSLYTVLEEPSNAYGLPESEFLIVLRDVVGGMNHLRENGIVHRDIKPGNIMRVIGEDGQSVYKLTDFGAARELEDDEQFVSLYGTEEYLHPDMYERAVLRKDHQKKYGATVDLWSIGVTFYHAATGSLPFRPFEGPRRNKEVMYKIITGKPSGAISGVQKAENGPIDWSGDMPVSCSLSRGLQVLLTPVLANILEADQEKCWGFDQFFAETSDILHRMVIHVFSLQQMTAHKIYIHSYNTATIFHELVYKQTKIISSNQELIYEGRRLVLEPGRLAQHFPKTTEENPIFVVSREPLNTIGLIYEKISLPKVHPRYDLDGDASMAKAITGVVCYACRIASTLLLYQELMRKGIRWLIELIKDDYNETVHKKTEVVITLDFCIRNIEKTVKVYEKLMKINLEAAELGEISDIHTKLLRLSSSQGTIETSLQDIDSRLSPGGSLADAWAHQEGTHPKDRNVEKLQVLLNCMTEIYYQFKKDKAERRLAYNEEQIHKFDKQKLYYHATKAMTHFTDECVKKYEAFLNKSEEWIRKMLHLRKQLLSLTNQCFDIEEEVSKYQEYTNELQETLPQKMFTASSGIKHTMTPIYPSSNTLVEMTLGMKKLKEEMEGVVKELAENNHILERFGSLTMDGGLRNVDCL
Conditions: at 1 µM.

Assay [16] deals with T5, Serine/threonine-protein kinase TBK1 (Homo sapiens). Conditions: at 10 µM.
Assay [17] has as its target T6, TGF-beta receptor type-1 (Homo sapiens) (UniProt P36897).
T6 sequence (whole entry): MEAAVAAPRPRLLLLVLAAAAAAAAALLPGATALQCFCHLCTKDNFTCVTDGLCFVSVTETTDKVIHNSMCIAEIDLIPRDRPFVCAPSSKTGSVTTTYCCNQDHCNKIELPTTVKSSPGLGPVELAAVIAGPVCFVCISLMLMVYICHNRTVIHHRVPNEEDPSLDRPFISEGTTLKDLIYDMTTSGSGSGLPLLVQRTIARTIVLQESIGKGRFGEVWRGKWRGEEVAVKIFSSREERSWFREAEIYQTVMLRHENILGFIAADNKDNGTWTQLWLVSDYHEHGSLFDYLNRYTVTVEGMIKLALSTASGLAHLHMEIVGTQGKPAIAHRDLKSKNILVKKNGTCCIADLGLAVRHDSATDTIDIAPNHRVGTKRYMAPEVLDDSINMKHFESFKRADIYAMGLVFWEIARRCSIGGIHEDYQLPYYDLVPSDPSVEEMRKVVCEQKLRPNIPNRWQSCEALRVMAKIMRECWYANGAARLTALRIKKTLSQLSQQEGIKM
Conditions: at 1 µM.

The target of assay [18] is T6, TGF-beta receptor type-1 (Homo sapiens). Conditions: at 10 µM.
For assay [19], the target named is Insulin-like growth factor 1 receptor (Homo sapiens) (UniProt P08069). Conditions: at 1 µM.
Assay [20] has the same target. The settings on record: at 10 µM.

Sequence of Serine/threonine-protein kinase 33 (Homo sapiens) (Q9BYT3 whole entry, looked up): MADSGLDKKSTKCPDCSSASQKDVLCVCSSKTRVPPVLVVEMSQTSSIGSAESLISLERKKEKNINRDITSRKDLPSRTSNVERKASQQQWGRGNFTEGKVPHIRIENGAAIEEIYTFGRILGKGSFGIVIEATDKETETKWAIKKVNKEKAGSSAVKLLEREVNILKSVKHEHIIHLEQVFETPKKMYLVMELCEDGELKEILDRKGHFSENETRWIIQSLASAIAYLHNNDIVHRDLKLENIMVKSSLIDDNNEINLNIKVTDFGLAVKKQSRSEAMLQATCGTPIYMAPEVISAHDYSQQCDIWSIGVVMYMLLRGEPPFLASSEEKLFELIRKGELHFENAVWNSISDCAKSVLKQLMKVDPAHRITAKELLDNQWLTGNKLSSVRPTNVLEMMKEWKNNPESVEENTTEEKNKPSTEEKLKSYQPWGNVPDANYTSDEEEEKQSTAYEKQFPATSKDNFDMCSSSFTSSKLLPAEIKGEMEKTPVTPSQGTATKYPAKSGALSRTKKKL
Sequence of Serine/threonine-protein kinase PLK2 (Homo sapiens) (Q9NYY3 whole entry, looked up): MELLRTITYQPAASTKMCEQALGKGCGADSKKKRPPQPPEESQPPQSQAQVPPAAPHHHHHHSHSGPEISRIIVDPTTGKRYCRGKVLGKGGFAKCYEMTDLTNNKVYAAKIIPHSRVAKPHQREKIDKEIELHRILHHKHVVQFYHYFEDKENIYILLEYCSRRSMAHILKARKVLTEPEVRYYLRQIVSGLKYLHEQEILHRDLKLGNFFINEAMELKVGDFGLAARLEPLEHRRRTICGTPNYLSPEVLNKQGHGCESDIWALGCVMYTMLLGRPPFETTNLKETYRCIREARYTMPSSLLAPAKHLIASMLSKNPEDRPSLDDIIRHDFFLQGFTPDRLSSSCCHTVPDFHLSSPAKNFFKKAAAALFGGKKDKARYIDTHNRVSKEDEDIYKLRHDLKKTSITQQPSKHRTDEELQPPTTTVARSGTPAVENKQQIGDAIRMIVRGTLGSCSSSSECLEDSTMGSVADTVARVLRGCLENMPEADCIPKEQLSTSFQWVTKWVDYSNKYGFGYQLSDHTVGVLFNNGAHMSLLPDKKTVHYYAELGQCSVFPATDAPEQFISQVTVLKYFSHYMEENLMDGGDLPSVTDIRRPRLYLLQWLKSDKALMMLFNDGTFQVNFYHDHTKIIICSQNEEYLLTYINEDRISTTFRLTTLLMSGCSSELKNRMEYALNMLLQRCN
Sequence of Insulin-like growth factor 1 receptor (Homo sapiens) (P08069 31-736 limits assumed): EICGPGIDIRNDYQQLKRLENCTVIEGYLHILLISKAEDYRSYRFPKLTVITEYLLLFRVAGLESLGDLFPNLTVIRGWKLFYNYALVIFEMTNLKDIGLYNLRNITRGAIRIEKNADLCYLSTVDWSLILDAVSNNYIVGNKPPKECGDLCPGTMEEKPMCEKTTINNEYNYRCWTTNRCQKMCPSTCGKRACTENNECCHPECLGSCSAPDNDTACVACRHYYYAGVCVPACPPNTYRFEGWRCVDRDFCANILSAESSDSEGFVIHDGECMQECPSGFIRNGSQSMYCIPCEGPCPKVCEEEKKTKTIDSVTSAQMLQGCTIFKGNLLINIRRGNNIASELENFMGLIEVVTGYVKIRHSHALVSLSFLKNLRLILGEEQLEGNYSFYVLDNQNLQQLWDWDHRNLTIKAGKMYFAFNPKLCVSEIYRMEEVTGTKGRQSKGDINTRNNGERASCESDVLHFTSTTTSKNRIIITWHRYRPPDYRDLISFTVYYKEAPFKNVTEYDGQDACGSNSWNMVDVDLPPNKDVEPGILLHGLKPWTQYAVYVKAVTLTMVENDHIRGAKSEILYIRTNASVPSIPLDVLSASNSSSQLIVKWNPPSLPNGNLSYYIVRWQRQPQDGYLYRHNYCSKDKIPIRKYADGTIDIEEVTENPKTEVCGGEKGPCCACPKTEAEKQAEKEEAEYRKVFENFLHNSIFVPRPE
Sequence of Insulin-like growth factor 1 receptor (Homo sapiens) (P08069 741-1367 limits assumed): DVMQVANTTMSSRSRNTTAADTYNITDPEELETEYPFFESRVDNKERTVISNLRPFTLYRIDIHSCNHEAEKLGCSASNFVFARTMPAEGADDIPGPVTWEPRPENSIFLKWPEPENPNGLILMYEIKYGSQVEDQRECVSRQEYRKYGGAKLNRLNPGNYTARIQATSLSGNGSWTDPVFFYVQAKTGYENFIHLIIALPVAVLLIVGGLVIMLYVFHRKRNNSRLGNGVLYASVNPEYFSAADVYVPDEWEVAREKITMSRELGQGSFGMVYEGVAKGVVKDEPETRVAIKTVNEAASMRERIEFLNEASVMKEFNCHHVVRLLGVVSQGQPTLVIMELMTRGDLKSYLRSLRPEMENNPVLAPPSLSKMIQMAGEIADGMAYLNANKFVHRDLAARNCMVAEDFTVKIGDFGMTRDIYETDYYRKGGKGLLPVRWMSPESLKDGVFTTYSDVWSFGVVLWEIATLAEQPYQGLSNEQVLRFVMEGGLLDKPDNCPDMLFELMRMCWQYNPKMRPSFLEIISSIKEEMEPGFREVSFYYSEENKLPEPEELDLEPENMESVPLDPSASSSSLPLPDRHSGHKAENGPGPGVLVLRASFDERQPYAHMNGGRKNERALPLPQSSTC

Consider `O=c1[nH]c2ccccc2n1C1CCN(Cc2ccc(-c3nc4cc5[nH]cnc5cc4nc3-c3ccccc3)cc2)CC1`, for which the residual activity in assay [1] is 100%; in assay [2], 95%; in assay [3], 91%; in [4], 92%; in assay [5], 125%; in assay [6], 76%. For the same molecule, the residual activity turned out to be 97% in [7]; 96% in assay [8]; 102% in assay [9]; 65% in [10]; 101% in assay [11]; 56% in assay [12]. Further, the residual activity in assay [13] came to 93%; in [14], 66%; in assay [15], 82%; in [16] it was 68%; in assay [17], 91%; in assay [18], 87%. Besides, the residual activity in [19] was 98%; in assay [20], 80%.
Consider `COc1ccc2c(c1)/C(=C/c1cnc[nH]1)C(=O)N2`, for which the residual activity in assay [2] worked out at 53%; in assay [7] it was 75%; in [8] it was 21%; in assay [9], 41%; in assay [10], 7%; in [11], 72%. The figures for the residual activity in [12], in assay [13] and in assay [14] were 14%, 59% and 12%, respectively.
